Source: PubChem BioAssay (EPA / NIEHS)
The source made the active and inactive calls. The calls were made as follows: active = hit-call score of the fitted dose curve at least 0.9, where 1 is the maximum; inactive = score below 0.9.

experiment: CCTE_Padilla_ZF_Score.Edema: CCTE's 144 Hour Post-fertilization zebrafish Assay Score for Edema Malformation, Padilla Lab (AID 2284406)
Procedure: CCTE_Padilla_ZF_Phenotype_Score is a whole embryo, multiplexed assay using zebrafish ova exposed for 144 hours post fertilization on a 96-well plate.CCTE_Padilla_ZF_Score.Edema is one of one assay component(s) measured or calculated from the CCTE_Padilla_ZF_Phenotype_Score assay. It is designed to make measurements of zebrafish development as detected with brightfield microscopy of developing zebrafish embryos.Data from the assay component CCTE_Padilla_ZF_Score.Edema was analyzed into 1 assay endpoints. This assay endpoint, CCTE_Padilla_ZF_Score.Edema, was analyzed in the positive analysis fitting direction relative to DMSO as the negative control and baseline of activity. Using a type of viability reporter, gain-of-signal activity can be used to understand changes in developmentals as they relate to the whole embryo. To generalize the intended target to other relatable targets, this assay endpoint is annotated to the zebrafish development intended target family, where the subfamily is embryonic edema.
Zebrafish husbandry: Wild type adult zebrafish (Danio rerio; undefined outbred stock obtained from Aquatic Research Organisms, Hampton, NH, 03842) were housed in an AAALAC-approved animal facility at 28C with a 14:10 h light: dark cycle (lights on at 08:30 h). Adult fish (2-3 females per male; density = 15-20 adults per tank) were kept in one of several 9-liter (L) flow-through colony tanks (Aquaneering Inc., San Diego, CA). All adults in a colony tank were placed in a 2 L (static) breeding tank (Aquatic Habitats, Apopka, FL) one hour prior to light onset. Typically, adults from two to three colony tanks were mated on the same day. Two hours after light onset the adults were returned to the colony tank. All embryos were gathered from each breeder tank, pooled, and placed in a 28C water bath for 2 h, followed by two washes with 0.06% bleach (v/v) in 10% Hanks' Balanced Salt Solution (13.7 mM NaCl 0.54 mM KCl, 25 uM Na2HPO4, 130 uM CaCl2 100 um MgSO4 and 420 um NaHCO3,), hereafter referred to as Hanks' solution, for 5 min in order to remove any residual bacteria or fungi. Immediately following washing, the embryos were examined, and healthy embryos were separated from dead or unfertilized eggs and moved into fresh Hanks'. Chemical exposures: Zebrafish embryos were exposed in 96-well plates. Between 6- and 8-hours post fertilization (hpf), healthy embryos (with chorions) were transferred, one embryo per well, into 96 well (0.5 mL) microtiter plates (Cell Culture-Treated, Flat-Bottom Microplate 96 well [Corning Costar, Kennebunk, ME; Cat 09-761-145]) filled with 200 uL of Hanks' solution. A random number generator was used to assign the order in which the rows of embryos were plated in 96 well plates each week. After plating, the embryos were dosed with 0.8 uL of the chemical dosing solution then immediately sealed with AlumaSeal II (Excel Scientific Inc, Victorville, CA) to prevent volatilization of the chemicals, and then placed in a leakproof secondary container. These containers were placed in an incubator maintained on a 14:10 h light: dark cycle at 26C for rearing. On 5 dpf, live larvae were gently moved out of the plate with test chemicals and into a new 96 well mesh plate (Millipore Corp., Bedford, MA) with just the Hanks' solution. Once within the mesh well plate, the animals were rinsed with 400 uL of fresh Hanks' three times, and then the plates were covered with a non-adhesive material (Microseal A, BioRad, Hercules, CA), plate lid added, and then plate sides wrapped in Parafilm (PM992, Bermis Company, Neenah, WI), and returned to the incubator. This rinse on 5 dpf was conducted to lessen the possible exposure of the human assessors to the chemicals during detailed examination of each larva at 6 dpf.Larval assessments: On 6 dpf between 8 and 10 AM, two individual assessors, blinded to the chemical treatments, independently examined each larva for mortality, hatching status, and malformations using an Olympus SZH10 stereo microscope. […]

Row | Compound | outcome | AC50
1 | NCC(F)(F)C(F)(F)C(F)(F)C(F)(F)F | inactive | –
2 | FC(F)(F)COC(OCC(F)(F)F)OCC(F)(F)F | inactive | –
3 | FC(F)C(F)(F)COCC1CO1 (stereo not given) | – | 29.5 µM (active)
4 | FC(F)(F)C(F)(F)C(F)(F)C(F)(F)C(F)(F)C(F)(F)I | inactive | –
5 | FC(F)=C(F)C(F)(F)C(F)(F)C(F)(F)C(F)(F)C(F)(F)C(F)(F)F | inactive | –
6 | O=S(=O)(O)CCC(F)(F)C(F)(F)C(F)(F)C(F)(F)C(F)(F)C(F)(F)F | inactive | –
7 | OCCC(F)(F)C(F)(F)C(F)(F)C(F)(F)F | inactive | –
8 | O=C(Cl)C(F)(F)C(F)(F)C(F)(F)C(=O)Cl | inactive | –
9 | OC(O)(C(F)C(O)(O)C(F)(F)F)C(F)(F)F | – | 31.3 µM (active)
10 | C[Si](C)(C)C(F)(F)C(F)(F)C(F)(F)F | inactive | –
